# CIT2-GFP yeast: modulators of CIT2-GFP expression in yeast, primary screen, S. cerevisiae, GFP fusion, multiplex flow cytometry, MLPCN library; 320,000 tested, 0.065% active; AID 2029, 2009; S. cerevisiae CIT2-GFP strain, 3 h; 100 means same as DMSO wells; GFP response vs DMSO, % at 10 µM;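 active means GFP response relative to DMSO above a set limit, near the screen mean plus 3 SD, cut at about 150% in these data; inconclusive means Fewer than 70 cells measured for a yeast strain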;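 further: ratio of well median GFP fluorescence to mean of DMSO wells on the plate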
# VLA-4 inh: inhibition in human VLA-4 binding assay, primary screen, VLA-4 allosteric modulator project, MLPCN library, flow cytometry, VLA-4 expressing cells; Integrin alpha-4 (Homo sapiens), P13612; ligand binding flow cytometry; inhibition, % (about 7 µM as worked out from the volumes in the protocol); 330,000 tested, 0.2% active; AID 2557, 2010; in the data active means inhibition above about 50%
# RPL19A-GFP yeast: RPL19A-GFP expression modulators in yeast, primary screen, cell-based, S. cerevisiae, multiplex flow cytometry, MLPCN. percent response vs DMSO, % at 10 µM. 330,000 tested, 0.3% active. S. cerevisiae RPL19A-GFP strain, 3 h; active compounds read low. AID 2025, 2009;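 active means percent response vs DMSO below 50%; inconclusive means fewer than 70 events counted for the yeast strain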;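 further: median channel GFP fluorescence of the barcoded RPL19A-GFP strain; ratio of sample median GFP to plate DMSO average so 100% = DMSO; lower means less RPL19A-GFP as with rapamycin TOR inhibition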
# AGP1 TOR yeast: modulators of AGP1-GFP expression in yeast TOR pathway, primary screen, cell-based, multiplex flow cytometry, S. cerevisiae, MLPCN library; 320,000 tested, 0.02% active; 3 h; GFP as percent of DMSO wells; GFP response vs DMSO, % at 10 µM;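 active means GFP response relative to DMSO above a set limit, near screen average plus 3 SD, cut at about 150% in these data; inconclusive means fewer than 70 cells counted for the yeast strain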;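 further: median GFP channel fluorescence of the gated AGP1 strain per well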
# MEP2 TOR yeast: modulators of MEP2-GFP levels in yeast, primary screen, S. cerevisiae, multiplex flow cytometry, MLPCN library; 330,000 tested, 0.51% active; S. cerevisiae MEP2-GFP strain, 3 h; 100% = DMSO control level; GFP response vs DMSO, % at 10 µM;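 active means GFP response versus DMSO above a set limit, roughly screen mean plus 3 SD, cut at about 180% in these data; inconclusive means fewer than 70 cells counted for a yeast strain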;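 further: median GFP fluorescence of the barcode-gated MEP2-GFP cells per well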
# LAP4 TOR yeast: modulators of LAP4-GFP expression in yeast, primary screen, S. cerevisiae, multiplex flow cytometry, MLPCN library; 3 h; median GFP as percent of DMSO wells; GFP response vs DMSO, % at 10 µM; 320,000 tested, 0.34% active;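 active means GFP response vs DMSO above a set limit, about the screen mean plus 3 SD, cut at about 150% in these data; inconclusive means under 70 cell events counted for the yeast strain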
# * = called active by the depositor; ? = inconclusive; nt = no result given; [ ] = remark or other dose. Only some compounds are listed: those with a hit (about 1.1% of all), similar ones and a draw of the others.
SMILES,CIT2-GFP yeast,VLA-4 inh,RPL19A-GFP yeast,AGP1 TOR yeast,MEP2 TOR yeast,LAP4 TOR yeast
CC(=O)NCC(=O)NC(C(=O)Nc1ccc2c(c1)OCCO2)c1ccc(C)cc1 (centres undefined),?,-1,40*[may fluoresce violet],?,?,?
COc1cc(/C=N/N(C)C)cc(Br)c1O,?,-2,40*[may fluoresce violet],?,461*[may fluoresce violet],73
COc1cc2[nH]c3c(=O)n(CCN4CCCCC4)cnc3c2cc1OC,99,2,102,104,107,108
COc1ccc(-n2nc3c(N4CCC(C(=O)N5CCC(C)CC5)CC4)nnc(C)c3c2C)cc1,?,-119,51,?,258*[may fluoresce violet],69
COc1ccccc1C(=O)Nc1nsc(-c2ccccc2)n1,79,4,93,83,87,151*
COc1ccc(Nc2cnn(-c3nc4ccccc4s3)c(=O)c2Cl)cc1,69,22,92,18,181*,103
O=C(Nc1ccc(S(=O)(=O)N2CCOCC2)cc1)c1ccc([N+](=O)[O-])cc1Cl,101,-4,107,108,307*,118
O=C(c1cc(-c2cccc(Cl)c2)on1)N1CCc2ccccc2C1,166*,14,105,68,99,89
Oc1[nH]c(N=C2N=c3ccccc3=N2)c2ccccc12,?,3,90,18,191*[may fluoresce violet],131
C=CCN1CC(=O)N2C(C)c3[nH]c4ccccc4c3C[C@H]2C1=O (some centres undefined),?,21,52,?,226*[may fluoresce violet],65
CCN(CC)C(=O)[C@H]1CC(CC(=O)NCC23CC4CC(CC(C4)C2)C3)C(=O)N2CCc3c([nH]c4ccccc34)[C@]12C (some centres undefined),83,7,96,94,98,95
CCOCCCn1c(=NC(=O)c2cccnc2)c(C(=O)OCC)cc2c(=O)n3ccccc3nc21,?,-7,43*[may fluoresce violet],24,196*[may fluoresce violet],100
Oc1ccc(-c2csc(-c3ccccc3)n2)cc1O,101,19,90,88,97,206*
O=C(N/N=C\c1ccc(S(=O)(=O)O)o1)c1ccc2c(c1)OCO2,103,11,104,102,108,93
Cc1nnc(N2CCC(C(=O)N3CCCCC3)CC2)c2nn(-c3ccc(Cl)cc3)c(C)c12,99,16,97,95,115,96
Cc1ccc(-n2ncc(C#N)c2/N=C/N(C)C)cc1,117,-1,92,102,267*,158*
COc1ccc(S(=O)(=O)n2[nH]c(=O)c(CCO)c2C)cc1,137,-8,95,108,114,106
OCCCCC#Cc1c(-c2ccsc2)sc2ccccc12,101,15,79,103,100,143
CC1CCC(CN2C(Nc3ccccc3)=NC[C@@H]2C)CC1 (some centres undefined),67,0,96,80,92,110
CC1CCCN(S(=O)(=O)c2ccc(Cl)s2)C1 (centres undefined),?,-2,54,22,316*[may fluoresce violet],84
CCn1c(CCC(=O)Nc2nc3c(s2)CCCC3)nc2cc(S(=O)(=O)N(C)C)ccc21,?,-4,37*[may fluoresce violet],?,250*[may fluoresce violet],75
COc1ccc2[nH]cc(/C=C/c3cc[n+](C)cc3)c2c1,?,-251,78,?,369*[may fluoresce violet],134
O=C(COC(=O)c1ccc2c(c1)OCO2)NCc1ccc2c(c1)OCO2,104,3,100,97,110,92
CCCCN(CCCC)CCCOC(=O)c1ccc(N)cc1,87,12,80,91,93,183*
Cc1cc(C)nc(/N=C(/NC(=O)c2ccccc2)Nc2ccccc2)n1,?,9,33*[may fluoresce violet],nt,444*[may fluoresce violet],101
SMILES,CIT2-GFP yeast,VLA-4 inh,RPL19A-GFP yeast,AGP1 TOR yeast,MEP2 TOR yeast,LAP4 TOR yeast
Cc1ccc(S(=O)(=O)CCC(=O)OCc2ccc(Cl)c(Cl)c2)cc1,106,-13,106,97,106,94
Cc1ccc(S(=O)(=O)N2[C@@H](c3ccc(Cl)cc3)C(C(=O)O)=C[C@H]2C(C)(C)C)cc1,90,-3,97,94,99,101
O=C(CCC(=O)N/N=C/c1ccc(Br)s1)NCc1ccccc1,96,12,100,92,103,83
COc1ccc(-c2cc(C(=O)N3CCN(c4ccccn4)CC3)c3ccccc3n2)cc1,98,1,98,107,105,101
O=Nc1c(O)c2ccccc2c2ccccc12,81,11,107,108,116,210*
CC1CCCN(S(=O)(=O)c2ccc(Br)s2)C1 (centres undefined),92,0,97,92,86,91
Cc1c(C)n(Cc2ccccc2)c2ncnc(Cl)c12,99,12,104,101,105,110
CCN(C(=O)CSc1nnc(C)n1Cc1ccccc1)C1CCS(=O)(=O)C1 (centres undefined),nt,15,94,93,98,89
Cc1ccc(Nc2nc(-c3sc(N)nc3C)cs2)cc1,97,3,101,98,98,94
Cc1c(CCO)c(=O)[nH]n1S(=O)(=O)c1ccc([N+](=O)[O-])cc1,156*[may fluoresce green],0,92,115,103,102
CC(=O)c1cn(CC(=O)Nc2c(C)cccc2C)c2ccccc12,98,5,100,100,104,105
Cc1ccc(NC(=O)Nc2cc(Cl)ccc2C2COC(=O)C2=N)cc1 (centres undefined),92,55*,97,96,100,89
CC1=CC(C)[C@H](/C=N/n2c(=O)[nH]c3c([nH]c4ccc(C)cc43)c2=O)C(C)C1 (some centres undefined),?,11,44*[may fluoresce violet],?,266*[may fluoresce violet],73
CCCCn1c(N)c(N(CC(C)C)C(=O)c2c(CC)noc2C)c(=O)[nH]c1=O,104,3,101,106,100,106
CC(C)(C)OC(=O)n1cc(/C=N/NC(=O)c2ccco2)c2ccccc21,154*[may fluoresce green],1,98,119,117,118
CC(=O)c1ccccc1NS(=O)(=O)c1c(C)nn(-c2ccccc2)c1C,100,7,101,97,101,109
